Test results from PubChem BioAssay (EPA / NIEHS).
Inconclusive results are not listed. Active and inactive are the calls of the source. How the source made its calls, unless noted: active means hit-call score of the fitted dose curve at least 0.9, where 1 is the maximum; inactive means score below 0.9.

How the values were obtained:
[1] = CCTE_Shafer_MEA_dev_spike_duration_mean: CCTE's Neural Network Formation Assay for Mean Spike Duration, Shafer Lab (AID 2284051);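 further: mean network spike duration pooled as area under curve over DIV 5 to 12 recordings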
How it was run: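 Spontaneous activity was recorded on days 5, 7, 9 and 12 from rat cortical cultures grown on microelectrode arrays and dosed continuously from day 0, with media and compound renewed after the DIV 5 and 9 recordings. Network-spike duration was collapsed by area under the curve.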

[2] = CCTE_Shafer_MEA_dev_network_spike_duration_std: CCTE's Neural Network Formation Assay for Standard Deviation of Network Spike Duration, Shafer Lab (AID 2284052);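 further: hits are decreases in network spike duration SD versus DMSO vehicle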
How it was run: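 Network spike duration variability was collapsed across recordings on days 5, 7, 9 and 12 by trapezoidal area-under-curve and fitted downward against DMSO. Cultures were rat cortical neurons on PEI-coated MEA plates, dosed continuously from plating, refed with compound DIV 5/9.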

[3] = CCTE_Shafer_MEA_dev_per_network_spike_spike_number_mean: CCTE's Neural Network Formation Assay for Mean Number of Spikes in a Network Spike, Shafer Lab (AID 2284053)
How it was run: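 Mean spike count within each network spike, taken in a 0.05 s window at its peak, was recorded on days 5, 7, 9 and 12 and integrated as trapezoidal area under the curve. Rat cortical cultures on MEA plates received continuous compound from day 0, refreshed at medium changes on DIV 5 and 9.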

[4] = CCTE_Shafer_MEA_dev_per_network_spike_spike_percent: CCTE's Neural Network Formation Assay for Percent of Spikes in a Network Spike, Shafer Lab (AID 2284054)
How it was run: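 Rat primary cortical cultures, 1.5 x 10^5 cells/well on MEA. Continuous compound exposure d0–12, medium/compound renewed DIV 5, 9. Network-spike spike % (0.05 s peak window), AUC over 4 recordings, DMSO baseline.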

[5] = CCTE_Shafer_MEA_dev_LDH: CCTE's Lactate Dehydrogenase Assay for Cytotoxicity in the Neural Network Formation Assay, Shafer Lab (AID 2284068; active means hit-call score of the fitted dose curve at least 0.9, where 1 is the maximum;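 further: exposure for twelve days from plating with re-dosing on DIV 5 and 9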)
How it was run: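 Primary rat cortical neurons were cultured on PEI-coated MEA plates and exposed from plating through day 12, with compound renewed at medium changes on DIV 5 and 9. LDH activity was read spectrophotometrically; loss of signal versus DMSO indicates reduced viability.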

[6] = CCTE_Shafer_MEA_dev_mutual_information_norm: CCTE's Neural Network Formation Assay for Mutual Information Normalization, Shafer Lab (AID 2284091)
How it was run: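 Developing rat cortical networks on 16-electrode MEA wells are treated throughout formation (DIV 0–12). Shared electrode information is recorded four times, converted to area-under-curve, and fitted for decreases against DMSO vehicle.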

[7] = CCTE_Shafer_MEA_dev_correlation_coefficient_mean: CCTE's Neural Network Formation Assay for Mean Correlation Coefficient, Shafer Lab (AID 2284093)
How it was run: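 Primary rat cortical neurons on PEI-coated 48-well MEA plates (16 electrodes/well) were exposed from plating day 0 through DIV12, with compound renewed at DIV5 and 9. Pairwise spike correlations were averaged per well; trapezoidal AUC across DIV5, 7, 9, 12.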

[8] = IUF_NPC1b_proliferation_BrdU_72hr: Leibniz Research Institute for Environmental Medicine (IUF) 72-hour Neural Progenitor Cell Bromodeoxyuridine (BrdU) Proliferation Assay (NPC1b) (AID 2284207)
How it was run: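 Proliferation of primary human neural progenitor cells: 72 h compound treatment at 37C, 5% CO2, pH 7.2-7.6, in EGF/FGF-containing medium. Readout is BrdU uptake (last 16 h) by chemiluminescent ELISA, normalised to DMSO.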

[9] = IUF_NPC1a_proliferation_area_72hr: Leibniz Research Institute for Environmental Medicine (IUF) 72-hour Neural Progenitor Cell Proliferation Area Assay (NPC1a) (AID 2284208)
How it was run: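 Measured in 3D suspension: each well held one primary hNPC sphere grown with EGF and FGF at pH 7.2-7.6. Compound stayed on for 72 h, then area was imaged; spheres lacking growth factors defined reduced proliferation.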

[10] = IUF_NPC1_viability_72hr: Viability Assessment at 72 hours in the Leibniz Research Institute for Environmental Medicine (IUF) Neural Progenitor Cell Proliferation Assay (NPC1) (AID 2284209)
How it was run: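 Each well receives one 0.3 mm progenitor sphere from fetal brain cortex; test chemical is added at plating and left three days. Viability comes from alamar blue fluorescence, multiplexed with LDH and BrdU readouts in the same well.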

[11] = CCTE_Mundy_HCI_Cortical_Synap_Neur_Matur_NeuriteSpotCountPerNeuriteLength: CCTE's Synaptogenesis and Neurite Maturation Assay in rat cortical cells for Neurite Spot Count per Neurite Length, Mundy Lab (AID 2284210)
How it was run: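 Primary rat cortical neurons, compound exposure DIV 7–12, 288.33 h endpoint. Hoechst, anti-MAP2 and anti-synaptophysin labelling; neurite-associated puncta per neurite length scored by automated imaging relative to DMSO controls.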

[12] = CCTE_Mundy_HCI_Cortical_Synap_Neur_Matur_BPCount: CCTE's Synaptogenesis and Neurite Maturation Assay in rat cortical cells for Branch Point Count, Mundy Lab (AID 2284211)
How it was run: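 Branch point number is quantified by automated imaging of fluorescently labelled neurites and synapses in rat primary cortical neurons exposed from DIV 7 to DIV 12. Activity is analysed relative to DMSO negative control.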

[13] = CCTE_Mundy_HCI_Cortical_NOG_NeuriteCount: CCTE's Neurite Outgrowth Assay in rat cortical cells for Neurite Count, Mundy Lab (AID 2284212);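 further: cells fixed about two days after chemical exposure began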
How it was run: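 Neurite number per cell from high-content imaging of betaIII-tubulin immunostaining, with Hoechst nuclear counterstain.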

[14] = CCTE_Mundy_HCI_Cortical_NOG_NeuriteLength: CCTE's Neurite Outgrowth Assay in rat cortical cells for Neurite Length, Mundy Lab (AID 2284213)
How it was run: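 Neurite length was read by high-content imaging of βIII-tubulin-labelled neurites in rat primary cortical cultures. Activity was fitted relative to DMSO.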

[15] = CCTE_Mundy_HCI_Cortical_Synap_Neur_Matur_NeuriteLength: CCTE's Synaptogenesis and Neurite Maturation Assay in rat cortical cells for Neurite Length, Mundy Lab (AID 2284214)
How it was run: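 Neurite length in rat primary cortical cultures is imaged after MAP2, synaptophysin and Hoechst staining. Dosing starts DIV 7, ending DIV 12; DMSO serves as negative control and baseline.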

[16] = CCTE_Mundy_HCI_Cortical_Synap_Neur_Matur_NeuriteSpotCountPerNeuron: CCTE's Synaptogenesis and Neurite Maturation Assay in rat cortical cells for Neurite Spot Count per Neuron Count, Mundy Lab (AID 2284215)
How it was run: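 Developing rat cortical neurons, with glia suppressed by AraC, are exposed to chemicals from DIV 7 to DIV 12. Automated fluorescence imaging of MAP2-labelled neurites and synaptophysin puncta yields a count per neuron, normalised against DMSO wells.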

[17] = CCTE_Mundy_HCI_Cortical_Synap_Neur_Matur_SynapseCount: CCTE's Synaptogenesis and Neurite Maturation Assay in rat cortical cells for Synapse Count, Mundy Lab (AID 2284218)
How it was run: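 Synapse count per neuron is measured in rat cortical neurons exposed to chemicals between DIV 7 and DIV 12, with glial growth arrested by AraC at DIV 5. Synaptophysin and MAP2 staining is imaged automatically; activity is fitted relative to DMSO.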

[18] = CCTE_Mundy_HCI_Cortical_Synap_Neur_Matur_NeuriteCount: CCTE's Synaptogenesis and Neurite Maturation Assay in rat cortical cells for Neurite Count, Mundy Lab (AID 2284222);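 further: exposure from day 7 to day 12 in vitro with readout at day 12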
How it was run: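 Rat cortical neurons, 96-well; AraC DIV 5; chemical + media change DIV 7; end DIV 12. Fix PFA/Hoechst, anti-MAP2 + anti-synaptophysin IF. HCI neurite count vs DMSO baseline.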

[19] = CCTE_Mundy_HCI_Cortical_Synap_Neur_Matur_CellBodySpotCount: CCTE's Synaptogenesis and Neurite Maturation Assay in rat cortical cells for Cell Body Spot Count, Mundy Lab (AID 2284223)
How it was run: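 Chemicals were applied to AraC-treated rat primary cortical cells at DIV 7 and measured at DIV 12. Fixed cells were labelled for MAP2, synaptophysin and nuclei, and high-content imaging gave cell body synaptophysin spot counts per neuron relative to DMSO.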

[20] = CCTE_Mundy_HCI_Cortical_NOG_BPCount: CCTE's Neurite Outgrowth Assay in rat cortical cells for Branch Point Count, Mundy Lab (AID 2284237)
How it was run: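 Measured 50.33 h after dosing, this morphology endpoint uses rat primary cortical cultures labelled for betaIII-tubulin. Branch points are quantified by high-content imaging, with DMSO as negative control and baseline.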

Measured: AC50

CN(C)CCC(c1ccc(Cl)cc1)c1ccccn1 (stereo not given)
inactive: all assays above

CC1(C)S[C@@H]2[C@H](NC(=O)[C@H](N)c3ccccc3)C(=O)N2[C@H]1C(=O)O
not listed: [8] | [9] | [10]
inactive: all other assays above

Oc1cccc2ccccc12
inactive: [8] | [9]
active: [10] 2440 nM

NC(N)=Nc1nc(CSCCC(N)=NS(N)(=O)=O)cs1
inactive: all assays above
